Screening results (PubChem BioAssay)
HCMV antiviral = blocks human cytomegalovirus replication | HFF cells, HCMV-luciferase reporter, 72 h; active compounds read low | activity change, negative = inhibition, % at 57.5 µM | 4.5% of 410,000 active | AID 1259415; in the data active = activity change below about -60%; inconclusive = no clear call, values can overlap the other calls; inactive = above about -39%
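Compounds were evaluated in HFFs infected with an HCMV luciferase reporter virus (MOI 1 PFU/cell). Luciferase in lysates collected 72 h post infection served as the replication measure.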
Pf growth 48h = P. falciparum growth inhibition at 48 hours (one generation); Potency, µM (titrated, usually from 28.7 µM), inactives show at the highest dose activity change, negative = inhibition, hits mostly inhibitors; AID 504832; P. falciparum luciferase growth in erythrocytes, 48 h; 5.9% of 310,000 active; note: potency is the fitted concentration of half-maximal effect
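Luciferase-expressing parasites in RBCs, 2% Hct / 0.1% parasitemia final; RPMI 1640 + 0.5% Albumax; 37 C, 5% CO2, one generation; luminescence read-out, lower signal = inhibition.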
HCV inhibitor = blocks hepatitis C virus; Huh7.5.1 HCVcc-Cre infection, luciferase reporter, 44 h; Potency, µM (doses to about 41.8 µM), inactives show at the top dose activity change, negative = inhibition, usual class: inhibitors; 3.4% of 340,000 active; AID 651820; note: potency is the fitted concentration of half-maximal effect
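Cells (1,000/well) were plated 4 h before compound, then infected with HCVcc-Cre virus (~0.5 moi). After 44 h further culture, infection was read as luciferase luminescence following a 15 min substrate incubation at room temperature.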
Pf growth 96h = P. falciparum growth inhibition at 96 hours; P. falciparum luciferase reporter growth, 96 h; Potency, µM (top dose mostly 28.7 µM), for inactives: top-dose activity change, negative = inhibition, actives largely listed as inhibitors; 6.9% of 320,000 active; AID 504834; note: potency is the fitted concentration of half-maximal effect
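Delayed-death screen, second-generation endpoint: infected erythrocytes, 2% hematocrit, 0.05% parasitemia final; 96 hours at 37 C, 5% CO2; luciferase detection reagent; luminescence decrease equals reduced growth.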
Numbers without * were called inactive; i = inactive; ? = inconclusive; / = not tested or not shown; [ ] = remark or other dose. Rows were chosen to be rich in hits. Some 13% of all compounds tested hit in one or more screens of this group. Unless noted, calls come from the whole dose curve; as a rule, active = well fitted inhibition curve with a large enough effect; inconclusive = small, poorly fitted or top-dose-only effect, or another doubt; inactive = no such curve, though single readings can be large or run the other way. % is set by controls: 0 for no effect and ±100 for the full control effect.

SMILES	HCMV antiviral	Pf growth 48h	HCV inhibitor	Pf growth 96h
O=C(NC1CCCC1)C(c1ccccn1)N(C(=O)c1csnn1)c1ccccc1Cl (configuration not stated)	-66*	-6%	13%	?
COc1ccc(OC)c(NC(=O)CSC2=Nc3ccccc3C3=NC(CCC(=O)NCc4ccccc4)C(=O)N23)c1 (configuration not stated)	10	/	/	/
CCCS(=O)(=O)Nc1ccc(Nc2c3ccccc3nc3ccccc23)c(OC)c1	-76*	/	?	/
CCc1ccc(NC(=O)C2CCCN2c2nn3c(=O)cc(C)nc3s2)cc1 (configuration not stated)	20	-3%	5%	13µM*
COc1ccc2nc3oc(C(=O)N(C)c4ccc(Cl)cc4)cc3cc2c1	4	/	/	/
COC(=O)c1c(CSc2cccc(C)c2)noc1C(=O)NCc1ccco1	1	2.6µM*	-1%	48%
OCC1OC(O)C(O)C(O)C1O (configuration not stated)	/	-9%	/	?
COc1ccccc1-c1ccc2n(c1=O)C[C@@H]1[C@@H](CO)[C@H](C(=O)NCCCN(C)C)N(C(C)=O)[C@H]21	3	/	/	/
COc1ccc(C)cc1NC(=O)Cn1c(=O)nc(-c2ccccc2F)c2cc(Cl)ccc21	31	/	/	/
CSc1ccc(CN2CCN(Cc3ccccc3)C(CCO)C2)cc1 (configuration not stated)	?	-8%	-11%	12µM*
CCOc1ccc(N2C(=O)C3ON(c4ccccc4)C(c4cccs4)C3C2=O)cc1 (configuration not stated)	6	12µM*	-5%	68%
O=C(Cn1c(-c2cccs2)cc2ccccc21)N1CCN(c2ccc(F)cc2)CC1	9	/	/	/
CCOC(=O)c1c(NC(=O)Cn2nc([N+](=O)[O-])c(Br)c2C)sc2c1CCC(C)C2 (configuration not stated)	27	-27%	?	0.013µM*
CCN1C(=O)/C(=C/c2cccs2)N(C)C1=S	-5	/	5%	1.7µM*
Cc1ccc(-c2nn(-c3ccccc3)cc2CN(Cc2ccccc2)C(=O)c2ccco2)o1	-76*	/	10µM*	12µM*
Cc1nn(-c2ccccc2)c(N)c1N=Nc1cccc(S(=O)(=O)N2CCOCC2)c1	-68*	?	22µM*	-29%
COc1ccc(CNC(=O)c2cc3sccc3n2C)cc1	-18	/	/	/
CCC1CN(C(=O)N2CCC(C(=O)NCc3cccc(F)c3)CC2)c2cc(C)ccc2O1 (configuration not stated)	49	/	/	/
CC1Cn2c(C(=O)NCCc3ccc(Cl)cc3)cc3cccc(c32)S1 (configuration not stated)	0	/	/	/
Cc1ccc(CN2CCCCC2C(=O)Nc2ccc(Oc3cccnc3)cc2)o1 (configuration not stated)	-33	0%	?	?
O=C1[O][Bi][O]c2ccccc21	/	5%	/	21%
COc1ccc(S(=O)(=O)N2C[C@@H](O)COC[C@@H]3O[C@H](CC(=O)NCCCN4CCOCC4)CC[C@H]32)cc1	-74*	/	/	/
Nc1nnc2c(n1)[nH]c1ccccc12	-6	/	/	/
COc1ccc(CCNC(=O)COc2cc(O)c3c(c2)OC(C)(C)CC3=O)cc1	0	4%	?	?
CC1C(=O)N2CCCc3cc(NC(=O)C(=O)NCCc4c[nH]c5ccccc45)cc1c32 (configuration not stated)	85	1.5µM*	9%[8.37 µM]	4.1µM*
SMILES	HCMV antiviral	Pf growth 48h	HCV inhibitor	Pf growth 96h
COc1ccc(-n2c(Cc3cccn3C)nnc2SCC(=O)Nc2cc(Cl)ccc2OC)cc1	18	10µM*	-18%	?
O=C(NCCc1ccc(Cl)cc1)c1ccc2c(c1)N(Cc1ccccc1)CCS2	16	/	/	/
CC1CN(S(=O)(=O)c2csc(C(=O)Nc3ccccc3)c2)CC(C)O1 (configuration not stated)	-60*	0%	/	33%
CCCc1ccc(OCc2ccc(C(=O)N3CCN(c4ccccn4)CC3)o2)c(OC)c1	54	13µM*	?	-1%
O=C(O)c1ccc2c(c1)N(Cc1cccc(F)c1)C(=O)CS2	-100*	/	14%	22%
O=S1(=O)[C@H]2C[C@H](CO)O[C@@]2(CO)CN1Cc1ccc(-c2ccc(F)cc2)cc1	-20	/	11µM*	/
O=C(Nc1nnc2n1CCS2)c1ccc(F)cc1F	113	/	/	/
COC(=O)c1cc2c(c3c4ccccc4n(S(=O)(=O)c4ccc(C)cc4)c13)C(=O)N(Cc1ccccc1)C2	-7	/	/	/
O=C1CC2(CCN(C(=O)c3cccc(Cl)c3)CC2)Oc2ccccc21	-99*	?	17%	?
Cn1nccc1C(=O)N1CCN(c2cccc(C(F)(F)F)c2)CC1	9	1%	-1%	25%
COc1ccc(NC(=O)c2cccc(Cn3cc(Br)c([N+](=O)[O-])n3)c2)c(C)c1	-18	?	10µM*	-41%
